# High-throughput results (PubChem BioAssay)
# Compounds with a hit are over-represented: about 3.5% of the library has one in this group of screens.
# mHTT-CaM PPI inh = mHTT-calmodulin interaction abrogation. P42858. inhibition, % at 15 µM. AlphaScreen His-mHTT/GST-CaM binding, luminescence. 3.6% of 190,000 active;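 further: 0% = both proteins with DMSO and 100% = one protein alone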
# Target sequence (P42858 whole entry, looked up, stated change not applied): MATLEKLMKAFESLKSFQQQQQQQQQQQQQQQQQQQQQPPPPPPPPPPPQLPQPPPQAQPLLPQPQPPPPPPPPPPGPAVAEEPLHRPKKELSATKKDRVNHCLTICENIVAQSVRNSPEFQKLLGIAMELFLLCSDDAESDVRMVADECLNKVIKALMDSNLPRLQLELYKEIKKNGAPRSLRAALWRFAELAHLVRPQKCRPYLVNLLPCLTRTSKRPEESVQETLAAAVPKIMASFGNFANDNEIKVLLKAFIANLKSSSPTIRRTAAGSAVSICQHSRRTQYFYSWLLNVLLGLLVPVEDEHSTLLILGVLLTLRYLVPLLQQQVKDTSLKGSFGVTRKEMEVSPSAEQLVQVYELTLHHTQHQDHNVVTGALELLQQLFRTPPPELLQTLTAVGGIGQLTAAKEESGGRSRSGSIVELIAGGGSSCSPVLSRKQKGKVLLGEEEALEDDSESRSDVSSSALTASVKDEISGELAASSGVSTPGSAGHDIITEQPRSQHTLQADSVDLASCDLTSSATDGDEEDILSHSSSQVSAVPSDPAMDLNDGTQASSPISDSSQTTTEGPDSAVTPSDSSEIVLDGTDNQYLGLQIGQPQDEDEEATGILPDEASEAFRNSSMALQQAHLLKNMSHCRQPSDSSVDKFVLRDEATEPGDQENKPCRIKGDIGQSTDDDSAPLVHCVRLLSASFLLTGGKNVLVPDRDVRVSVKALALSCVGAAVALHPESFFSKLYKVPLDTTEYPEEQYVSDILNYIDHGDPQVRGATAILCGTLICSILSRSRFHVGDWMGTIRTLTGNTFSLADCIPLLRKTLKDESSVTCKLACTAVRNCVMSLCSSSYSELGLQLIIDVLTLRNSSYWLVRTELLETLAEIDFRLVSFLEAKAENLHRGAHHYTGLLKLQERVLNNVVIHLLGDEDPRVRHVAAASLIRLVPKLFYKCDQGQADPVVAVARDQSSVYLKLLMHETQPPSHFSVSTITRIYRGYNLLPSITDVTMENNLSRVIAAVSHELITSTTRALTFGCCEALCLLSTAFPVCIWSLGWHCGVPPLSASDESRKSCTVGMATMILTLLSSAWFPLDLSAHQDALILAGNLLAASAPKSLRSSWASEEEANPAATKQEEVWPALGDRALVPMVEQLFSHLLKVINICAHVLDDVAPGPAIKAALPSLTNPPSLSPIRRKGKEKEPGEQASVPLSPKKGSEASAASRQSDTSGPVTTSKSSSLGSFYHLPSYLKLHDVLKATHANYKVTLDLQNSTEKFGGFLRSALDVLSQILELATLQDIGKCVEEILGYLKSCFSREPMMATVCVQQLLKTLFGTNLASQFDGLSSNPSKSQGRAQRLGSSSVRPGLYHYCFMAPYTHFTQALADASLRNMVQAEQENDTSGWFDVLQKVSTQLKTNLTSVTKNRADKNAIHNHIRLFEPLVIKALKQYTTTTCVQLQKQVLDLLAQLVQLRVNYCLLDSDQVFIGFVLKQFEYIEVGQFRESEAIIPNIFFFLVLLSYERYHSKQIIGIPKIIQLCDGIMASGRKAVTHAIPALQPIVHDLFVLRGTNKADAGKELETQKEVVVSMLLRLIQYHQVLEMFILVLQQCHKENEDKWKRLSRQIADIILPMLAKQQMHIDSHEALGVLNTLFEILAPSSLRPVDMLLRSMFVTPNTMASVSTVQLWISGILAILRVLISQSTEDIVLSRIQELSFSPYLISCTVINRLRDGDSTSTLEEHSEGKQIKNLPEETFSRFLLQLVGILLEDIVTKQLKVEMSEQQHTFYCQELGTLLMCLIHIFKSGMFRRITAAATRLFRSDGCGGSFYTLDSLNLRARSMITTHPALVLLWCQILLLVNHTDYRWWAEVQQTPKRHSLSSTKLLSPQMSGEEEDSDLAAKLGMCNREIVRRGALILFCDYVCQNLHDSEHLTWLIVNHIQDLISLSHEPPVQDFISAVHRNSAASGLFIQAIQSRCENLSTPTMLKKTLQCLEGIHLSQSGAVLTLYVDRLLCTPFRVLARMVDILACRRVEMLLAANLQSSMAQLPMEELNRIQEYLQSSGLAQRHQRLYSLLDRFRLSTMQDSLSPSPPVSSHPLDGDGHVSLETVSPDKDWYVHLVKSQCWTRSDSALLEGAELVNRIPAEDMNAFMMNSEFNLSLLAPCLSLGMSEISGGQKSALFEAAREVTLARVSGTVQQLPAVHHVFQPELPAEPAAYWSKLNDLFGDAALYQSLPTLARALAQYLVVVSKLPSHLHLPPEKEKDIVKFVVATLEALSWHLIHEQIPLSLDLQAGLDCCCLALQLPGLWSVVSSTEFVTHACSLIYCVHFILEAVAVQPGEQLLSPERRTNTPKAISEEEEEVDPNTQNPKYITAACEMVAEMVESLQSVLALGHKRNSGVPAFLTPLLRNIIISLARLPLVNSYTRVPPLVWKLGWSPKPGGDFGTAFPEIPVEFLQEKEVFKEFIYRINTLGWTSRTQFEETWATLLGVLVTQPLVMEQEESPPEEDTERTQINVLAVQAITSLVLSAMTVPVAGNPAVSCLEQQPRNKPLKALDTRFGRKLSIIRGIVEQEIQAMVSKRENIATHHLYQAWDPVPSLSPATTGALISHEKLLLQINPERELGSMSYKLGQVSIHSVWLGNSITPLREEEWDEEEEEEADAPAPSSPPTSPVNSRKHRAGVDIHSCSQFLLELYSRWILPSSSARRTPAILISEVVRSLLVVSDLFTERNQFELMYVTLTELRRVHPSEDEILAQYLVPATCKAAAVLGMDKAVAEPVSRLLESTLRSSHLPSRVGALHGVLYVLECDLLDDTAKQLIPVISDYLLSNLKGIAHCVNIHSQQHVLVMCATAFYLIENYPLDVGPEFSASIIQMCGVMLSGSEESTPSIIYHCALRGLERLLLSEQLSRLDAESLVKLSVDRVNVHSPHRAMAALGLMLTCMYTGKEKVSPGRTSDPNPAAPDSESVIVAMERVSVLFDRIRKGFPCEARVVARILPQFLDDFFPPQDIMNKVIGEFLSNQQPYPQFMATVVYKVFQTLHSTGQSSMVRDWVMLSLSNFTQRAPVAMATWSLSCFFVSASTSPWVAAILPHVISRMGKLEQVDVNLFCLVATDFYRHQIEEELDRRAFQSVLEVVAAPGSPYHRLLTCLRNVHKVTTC
# Pf apPOL inh = Pf-apPOL DNA polymerase inhibition | 0.25% of 210,000 active | inhibition, % at 10 µM | Recombinant Pf-apPOL, molecular beacon fluorescence, 1.5 h
# The depositor's hits bear a star; x = no result shown. No stated cut-off is given here; in the data, active means inhibition above about 50%; inactive means the rest.
SMILES,mHTT-CaM PPI inh,Pf apPOL inh
COc1cccc(C(=O)NCC2CCN(c3cc(-c4cccnc4)[nH]n3)CC2)c1,22,-4
O=C(Nc1nc(CC(=O)N2CCN(c3ccccc3O)CC2)cs1)c1cnccn1,44,-10
O=C(/C=C/c1ccccc1)NC(Nc1ccccc1)C(Cl)(Cl)Cl (centres undefined),96*,-8
COc1ccc(NC(=O)C2CC(=O)N(c3ccccc3)C2)cc1 (centres undefined),0,2
CC(=O)Nc1c(C(=O)c2ccc(F)cc2)oc2ccc(Cl)cc12,-2,-4
CC(C)C[C@@H](CSc1ccccc1)N1CCN(CCc2ccccc2)CCC1=O,88*,-5
COc1ccc(OC)c(CNc2sc3c(c2C(=O)Nc2cc(OC)ccc2OC)CCC3)c1,66*,-16
O=C(NCc1cccnc1)c1cccc(CN2C(=O)CSc3ccccc32)c1,92*,3
Cc1ccc(NC(=O)C2CC(=O)N(Cc3cccc(Br)c3)C2)cc1 (centres undefined),14,-4
COc1ccccc1-c1nc(C2CCN(C(=O)Cc3c[nH]c4ccccc34)CC2)no1,76*,-6
COC(=O)CCN1C(=O)C(=Cc2ccc(O)c(OC)c2)SC1=S,21,-18
O=[N+]([O-])c1ccc2c(c1)OC1(CCCC1)O2,-3,-1
O=C(c1cccnc1)N1CCC(n2nc(-c3ccsc3)ccc2=O)CC1,10,0
CCC(CC)NC(=O)c1ccc2[nH]c3c(c2c1)CN(C(C)=O)CC3,-2,1
CCc1ccc(S(=O)(=O)Nc2ccccc2OC)cc1,-25,2
O[C@@H]1CN(CC2CCCCC2)[C@@H](c2ccccc2)C[C@H]1n1cc(C2CC2)nn1,5,-4
CCOc1ccc(C(=O)N2CCC(n3cnc4ccc(C)cc43)CC2)cc1,77*,-3
COc1ccc(N(C)C(=O)c2cc3cc4ccc(OC)cc4nc3s2)cc1,5,-5
CCC(C)NC(=O)c1nc2ccccn2c1-c1ccc(F)cc1 (centres undefined),8,0
CC(Oc1ccccc1)C(=O)Nc1ccc(C(=O)NC(C)(C)C)cc1 (centres undefined),-2,-3
NC(=O)c1cc(C2(O)CCCCC2)on1,-4,x
O=C(Nc1c2c(nn1-c1ccc(F)cc1)CSC2)c1ccc(Br)o1,58*,-11
O=C(O)CN(C1CCCCC1)S(=O)(=O)c1ccc(Br)cc1,-2,68*
COc1ncccc1CN(C)S(=O)(=O)c1cccnc1,-1,3
Cc1cccc(NC(c2ccc(Cl)cc2)c2ccc3cccnc3c2O)n1 (centres undefined),98*,-12
SMILES,mHTT-CaM PPI inh,Pf apPOL inh
COc1ccc(C2/C=C\CN(C(=O)C3CC3)[C@@H](Cc3ccccc3)C(=O)N2Cc2ccc(F)cc2)cc1 (some centres undefined),91*,-1
COc1ccc(S(=O)(=O)N2CCC(C(=O)Nc3ccc(Br)cc3F)CC2)cc1,7,-8
COc1ccccc1-c1nc(C2CCN(C(=O)Cc3cccc4ccccc34)CC2)no1,9,-3
CC(=O)Oc1ccc2c(c1)OC(=Cc1c(Cl)cccc1Cl)C2=O,48,-2
Cn1nc(C(=O)NCc2ccccc2)c2c1CCN(C(=O)c1ccccc1)C2,36,1
O=c1cc(CN2CCCCCCC2)nc(-c2ccccc2)[nH]1,2,-2
COc1ccc2cc(C(N)=O)c(=Nc3cccc(C(N)=O)c3)oc2c1,7,-4
O=C(O)CSc1cccc2cccnc12,11,-1
COc1ccc(Cl)cc1S(=O)(=O)NCC(c1ccc2c(c1)CCN2C)N(C)C (centres undefined),69*,-10
C=CCn1c(=N)n(CC(O)c2ccc(Br)cc2)c2ccccc21 (centres undefined),6,-3
CC(NC(=O)c1cc2c(=O)n3ccccc3nc2n(Cc2ccco2)c1=N)c1ccccc1 (centres undefined),51*,-2
COc1cc(C2C(C#N)=C(N)Oc3c2oc(CO)cc3=O)cc(OC)c1OC (centres undefined),2,4
CCn1cc2c(c1-c1ccc(OC)cc1)c(=O)n(C)c(=O)n2C,3,54*
CC(C)=C1CCC(C)CC1=NO (centres undefined),x,-9
Fc1ccc(N2Cc3ccccc3C2)cc1,-6,x
CCOC(=O)c1cnc2nc(C)ccc2c1Nc1cc(F)ccc1Cl,42,0
O=S(=O)(Nc1ccc(CN2CCN(c3ccccn3)CC2)cc1)c1ccc(Cl)cc1,10,-5
COc1ccccc1Oc1coc2cc(OC(=O)C(C)C)ccc2c1=O,100*,-2
COc1ccc(OC)c(CN2CCc3nc(Nc4ccccc4OC)ncc3C2)c1,56*,-5
N#Cc1ccccc1CSc1nnc(N)s1,-10,5
O=C(c1cccc(F)c1)N1CCCC(c2ccnc(-c3ccc(F)cc3)n2)C1 (centres undefined),54*,-5
CCN1CCn2c(nc3cc(C(=O)Nc4ccc(C)c(C)c4)ccc32)C1=O,1,1
Cc1cc(C)c(NC(=O)c2cc(S(=O)(=O)N3CCCC3)ccc2F)c(C)c1,1,-13
COc1ccc(NC(=O)N2CC3CCCN3c3ccccc32)c(OC)c1 (centres undefined),90*,0
Cc1ccc(Cc2c(C)nc3c(C(=O)NC4CCCC4)c[nH]n3c2=O)cc1,75*,6
SMILES,mHTT-CaM PPI inh,Pf apPOL inh
CCC(=O)N1CCN(c2nc3c(s2)CC(C(=O)Nc2ccc(C)cc2Cl)CC3)CC1 (centres undefined),3,-4
O=C(Nc1ccccc1)NC1(C(F)(F)F)Oc2ccc(Cl)cc2O1 (centres undefined),-9,0
O=C(Nc1ccc(Cl)c(Cl)c1)c1cc(S(=O)(=O)NC2CCCC2)ccc1F,93*,-3
COc1ccc(CC(=O)Nc2ccc3c(c2)Cc2ccccc2-3)cc1OC,-3,-2
CCCC(=O)N1CCc2cn(CC(C)C)c3cccc(c23)C1,53*,-4
N#CC1=C(N)SC(N)=C(C#N)C1c1ccncc1,2,x
O=C(NCc1ccccc1)C1c2ccccc2CC(=O)N1Cc1ccccc1 (centres undefined),3,-2
CCCC1c2cccn2CCN1C(=O)Nc1ccc(C)cc1Cl (centres undefined),0,-6
O=C(c1ccc(Cn2cncn2)cc1)N1CCN(c2ccc(Cl)cc2)CC1,5,-11
COc1ccc(C)cc1C1=C/C(=C\c2ccc(C)o2)C(=O)O1,61*,3
CC1CCCN(C(=O)c2nc3ccccn3c2-c2ccsc2)C1 (centres undefined),-8,-2
CCc1ccc(/C=C2\C(=O)Nc3ccc(Br)cc32)cc1,74*,-4
COC(=O)c1c(OC)ccc(-n2cccc2)c1OC,x,-17
COc1ccc(NC(=O)N2CCC3(CC2)NC(=O)c2ccccc2N3C)c(C)c1,0,-4
CCC(=O)Nc1ccc(Cc2ccc(NC(=O)CC)c(C(=O)O)c2)cc1C(=O)O,-2,11
